CHT inh: inhibits the human high affinity choline transporter; AID 488975; CHT-expressing cells, membrane potential dye, choline response; hits give low values; 310,000 compounds, 0.86% hits; Q9GZV3; B-score at 10 µM;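 active means B-score over 3 SD under the library average, and starting fluorescence ratio not unusually high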;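 further: choline stimulus applied at its EC90 after an EC20 pre-addition; B-score computed on integrated fluorescence ratio after choline addition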
Kir21 block: inhibitors of mouse Kir2.1 inward-rectifier potassium channel | P35561 | HEK293-Kir2.1, FluxOR thallium flux fluorescence; hits give low values | B-score at 10 µM | 310,000 compounds, 0.85% hits | AID 1672;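 active means fluorescence ratio B-score at or below minus 3 SD of library scores, with starting-brightness B-score within 2 SD, cut at about -4.2 in these data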;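 further: channel flux triggered by added potassium and thallium sulfate stimulus; B-score of peak minus minimum fluorescence over baseline after thallium stimulus; more negative B-score means stronger Kir2.1 block with less thallium influx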
Target sequence (P35561 whole entry, looked up): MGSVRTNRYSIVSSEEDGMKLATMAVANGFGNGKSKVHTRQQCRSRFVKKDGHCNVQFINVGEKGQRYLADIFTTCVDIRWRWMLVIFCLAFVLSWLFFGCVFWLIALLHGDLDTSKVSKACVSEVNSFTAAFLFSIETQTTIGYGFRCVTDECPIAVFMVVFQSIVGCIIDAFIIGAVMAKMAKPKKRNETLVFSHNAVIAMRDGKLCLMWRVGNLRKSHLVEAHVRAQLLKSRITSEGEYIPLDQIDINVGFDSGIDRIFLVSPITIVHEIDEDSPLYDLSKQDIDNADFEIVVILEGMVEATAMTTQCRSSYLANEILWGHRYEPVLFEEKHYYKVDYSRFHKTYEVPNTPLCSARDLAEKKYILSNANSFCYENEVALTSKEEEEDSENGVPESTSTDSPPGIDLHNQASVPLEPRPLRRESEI
H9c2 TAG inh: inhibitors of triacylglycerol accumulation; H9c2 cells, Nile Red lipid (TAG) fluorescence; cells loaded with 200 µM oleic acid; inhibition, % at 12.5 µM; 230,000 compounds, 0.66% hits;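 active means pattern-corrected inhibition of lipid staining of at least 50% with the nuclear-stain viability signal not falling by more than 50%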
CHT allo act: allosteric activators of human choline transporter CHT | Q9GZV3 | CHT-expressing cells, membrane potential dye, choline EC20; hits give high values; LV-AA mutant CHT in HEK293 cells | B-score at 10 µM | 310,000 compounds, 0.49% hits | AID 488977;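 active means initial fluorescence not abnormally high and integrated response B-score, plate-corrected, over 3 SD above library mean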
CHT act confirm: confirmation of human choline transporter (CHT) activators; CHT-expressing cells, membrane potential dye fluorescence (FDSS); % of choline EC20–EC90 response window; HEK293 expressing CHT LV-AA mutant; choline added at its EC20; AID 504833; shares compounds with CHT allo act; activation, % at 10 µM; 2,500 compounds, 91% hits;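 active means primary screen active, with duplicate mean activation above negative control mean plus 3 SD, cut at about 11% in these data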
HEK293 MP dye: activity in parental HEK293 cells lacking CHT | membrane potential dye fluorescence (FDSS); measured after EC20 choline addition | 2,500 compounds, 62% hits | ratio readout change at 10 µM, hits read low | shares compounds with CHT allo act;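 active means duplicate-averaged ratio beyond 3 SD from buffer wells, up or down, though filed actives are nearly all decreases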
Of the large screens only hits and unclear results are named; the others gave an inactive call (follow-up assays come after a bar, where shown). Shown are actives, neighbours in structure and some others; about 2% of the full set was active somewhere.

CNc1cc(N2CCCC2)ccc1[N+](=O)[O-]	none
Cc1ccn2cc(CCNS(=O)(=O)c3ccc4ccccc4c3)nc2c1	none
CSc1ccc(S(=O)(=O)NCCOc2ccccc2C)cc1	none (no result: H9c2 TAG inh)
CCCOc1c(OC)cccc1C1CC(=O)Nc2cc3c(cc21)OCCO3 (configuration not stated)	none | CHT act confirm inactive | HEK293 MP dye inactive
CC(C)CC(=O)Nc1ccnn1C1CCN(C(=O)c2ccc(F)cc2Cl)CC1	none
CC(=O)c1ccc2c(c1)N(CCCN(C)C)c1ccccc1S2	none (no result: CHT inh, Kir21 block, CHT allo act)
Cc1onc(-c2ccccc2Cl)c1C(=O)Nc1ccc(S(=O)(=O)NCC2CCCO2)cc1 (configuration not stated)	none (no result: H9c2 TAG inh)
Cc1c2cnn(CC(=O)NCCCN3CCCCC3)c(=O)c2c(C)n1Cc1ccccc1	none
COCCNC(=O)/C(C#N)=C/c1c(N2CCN(C)CC2)nc2c(C)cccn2c1=O	CHT allo act 9.7 (no result: H9c2 TAG inh) | CHT act confirm 67 | HEK293 MP dye -56
CCN1CCN(c2nc3c(C)cccn3c(=O)c2/C=C(\C#N)C(=O)NCCOC)CC1	CHT allo act 8.7 (no result: H9c2 TAG inh) | CHT act confirm 60 | HEK293 MP dye -62
COc1ccc(S(=O)(=O)N2CCN(Cc3ccc(Cl)cc3)CC2)cc1	none (no result: H9c2 TAG inh)
COc1ccc(C(CCNC(C)c2ccccc2)c2ccc(F)cc2)cc1 (configuration not stated)	Kir21 block -7.5 | CHT act confirm 44 | HEK293 MP dye inactive
COCCCNC(=O)/C(C#N)=C/c1c(N2CCN(c3ccc(OC)cc3)CC2)nc2c(C)cccn2c1=O	none (no result: H9c2 TAG inh)
O=C(CN1C(=O)C(=O)N(Cc2ccccc2)C1=O)c1ccc[nH]1	none (no result: CHT inh, Kir21 block, CHT allo act)
CN1CCN(C=Nc2nc3ccccc3nc2N2CCCC2)CC1	CHT allo act 6.7 | CHT act confirm 26 | HEK293 MP dye -52
Cc1cc(S(=O)(=O)N2CCOCC2)ccc1OCC(=O)Nc1ccc(F)cc1	none (no result: H9c2 TAG inh)
Cc1ccn2cc(CCNS(=O)(=O)c3ccc4c(c3)OCCO4)nc2c1	none | CHT act confirm 25 | HEK293 MP dye inactive
Cc1cccn2cc(CNc3ccccc3)nc12	none (no result: H9c2 TAG inh) | CHT act confirm 31.1 | HEK293 MP dye -26.5
O=C(Cc1nnc(NC(=O)c2ccccc2)s1)N/N=C/c1cccc(O)c1	none (no result: H9c2 TAG inh)
Cc1noc(C)c1C(=O)OCC(=O)Nc1cc(Cl)ccc1Oc1ccccc1	CHT allo act 6.72 | CHT act confirm 28.1 | HEK293 MP dye inactive
CCOc1ccc(N(CC(=O)N/N=C/c2cc(Br)c(C)o2)S(C)(=O)=O)cc1	none
COc1ccc(CCNC(=O)Cn2cnc3scc(-c4ccccc4)c3c2=O)cc1OC	none (no result: H9c2 TAG inh)
COc1ccc(C2=NC(C)(C)Cc3cc(OC)c(OC)cc32)cc1OC	none (no result: H9c2 TAG inh) | CHT act confirm 72.2 | HEK293 MP dye -82.7
CCc1ccc(C(C(=O)NC2CCCC2)N(C(=O)c2csnn2)C2CC2)cc1 (configuration not stated)	none (no result: H9c2 TAG inh)
CCc1ccc(Nc2n[n+](-c3ccccc3)c(-c3ccc(SC)cc3)s2)cc1	CHT allo act 11 | CHT act confirm 26 | HEK293 MP dye inactive
O=C(CCCCn1c(=O)c2ccccc2n(Cc2ccccc2)c1=O)NC1CCN(Cc2ccccc2)CC1	none | CHT act confirm 35 | HEK293 MP dye -29
COc1ccc(C)cc1Nc1n[n+](-c2ccccc2)c(-c2ccc(SC)cc2)s1	CHT allo act 7.8 | CHT act confirm 46 | HEK293 MP dye inactive
CC1(C)Cc2c(sc3nc(NCCN4CCOCC4)n4ncnc4c23)CO1	CHT allo act 6.46 | CHT act confirm 62.2 | HEK293 MP dye -61.8
CCN(C(=O)c1cccc(S(=O)(=O)N(C)C)c1)C12CC3CC(CC(C3)C1)C2	CHT allo act 9.7 (no result: H9c2 TAG inh) | CHT act confirm 14 | HEK293 MP dye inactive
CN(C)S(=O)(=O)c1ccc(C(=O)OCCn2cnc3c2c(=O)n(C)c(=O)n3C)cc1	none
CCN(CC)CCCNc1nc(CN2CCOCC2)nc2sc3c(c12)CCC3	CHT allo act 7.7 | CHT act confirm 59 | HEK293 MP dye -57
